Hit rate of the full screen: of about 2,100 compounds, about 760 (36%) were called active. Only a sample is shown. Unmarked numbers belong to inactive results.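 The calls were made as follows: active = thallium-flux fluorescence traces judged by eye to show enhanced or reduced glutamate response, manual score 1 or -1, so both directions (some results past the limit were not filed as active); inactive = the rest, including fluorescent or raised-baseline compounds.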
Test: thallium influx changes without GIRK channels – cell-based, HEK-293 rmGlu8, no GIRK, thallium flux, counter-screen for GIRK activator project, confirmation (AID 623868);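 also: extra codes mark interference with 3 for fluorescent and 4 for baseline rise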
Conditions: thallium flux fluorescence, at 10 µM, actives lie on both sides, codes: 1 enhancer, -1 blocker, 0 none, thallium stimulus containing EC20 glutamate

Row | Compound | manual score
1 | S=C(Nc1cccc(Br)c1)c1ccccc1 | 0
2 | COc1cc(C)ccc1OCCOc1cc(C)ccc1Cl | 0
3 | c1cn(C23CC4CC(CC(C4)C2)C3)cn1 | 0.5
4 | CCC1CCCCN1C(=O)CSc1nnc(-c2ccco2)o1 (configuration not stated) | 0
5 | O=C(O/N=C\c1ccc(N2CCCCC2)c([N+](=O)[O-])c1)c1c(F)cccc1F | 0
6 | O=C(NC(Nc1nc2ccc([N+](=O)[O-])cc2s1)(C(F)(F)F)C(F)(F)F)c1ccccc1Cl | 1 (active)
7 | CC(C)=CCC(C)(C)CNC(=O)NC1CCCCC1 | 0
8 | CC(C)CC(=O)NC(=S)Nc1nc(-c2cccc3ccccc23)cs1 | 0
9 | Cc1ccc(-c2c(C)sc(NC(=O)C3C4CCC(O4)C3C(=O)O)c2C(=O)OC(C)C)cc1 (configuration not stated) | 0
10 | O=c1c2ccccc2[nH]c(=S)n1CCN1CCN(Cc2ccccc2)CC1 | 1 (active)
11 | Cc1sc2nc(CN3CCCC3)nc(N3CCN(S(=O)(=O)c4cccs4)CC3)c2c1C | 0
12 | CCOC(=O)c1c(C)n(C)c2ccc(O)c(CN3CCC(C)CC3)c12 | 0
13 | CCn1c(-c2cc3ccccc3cc2O)n[nH]c1=S | 0
14 | COC(=O)c1ccc(NC(=S)NC(=O)c2cc(-c3ccccc3)nc3ccccc23)cc1 | 1 (active)
15 | COc1ccccc1N1CCN(Cc2cc(Br)c(O)c3ncccc23)CC1 | 1 (active)
16 | CN(C)CCNc1ncnc2c1cnn2-c1ccc(Cl)cc1 | 0
17 | O=C(Nc1nnc(-c2ccc(Cl)cc2)o1)c1nc2ccccc2s1 | 1 (active)
18 | COCCN=c1scc(-c2cccs2)n1/N=C/c1ccc(O)c(O)c1O | 0
19 | Cc1ccc(NC(=S)c2nc3ccccc3[nH]2)cc1 | 1 (active)
20 | CCCn1c(=O)c2ccccc2n2c(SCC(=O)N3CCc4ccccc4C3)nnc12 | -1 (active)
21 | CCOC(=O)C(C)Oc1ccc2c(CC)cc(=O)oc2c1C (configuration not stated) | -0.5
22 | CC1CCN(c2ccc(NC(=S)NC(=O)c3ccco3)cc2)CC1 | 1 (active)
23 | CCCCn1c(-c2csc3c2CCC(C)C3)n[nH]c1=S (configuration not stated) | 1 (active)

Row | Compound | manual score
24 | CC(C)CC(=O)Nc1cccc2c1C(=O)N(c1ccccc1)C2=O | -1 (active)
25 | COC(=O)c1[nH]c2ccc(C)cc2c1NC(=O)CCN1CCN(Cc2ccc3c(c2)OCO3)CC1 | 0
26 | CC(C)n1cc(NC(=O)c2cc(-c3ccccc3)on2)cn1 | 1 (active)
27 | COc1ccc(N(CC(=O)NCCSc2ccccn2)S(C)(=O)=O)cc1Cl | 0
28 | CCOC(=O)c1c(C)[nH]c(=S)c(C#N)c1-c1ccc(Cl)cc1 | 0.5
29 | O=C(CN1C(=O)c2cccc3cccc(c23)C1=O)N1CCN(c2ccccn2)CC1 | 3
30 | Cc1ccc2nc(-c3ccc(O)cc3)c(Nc3ccc4c(c3)OCCO4)n2c1 | -1 (active)
31 | CC(C)(C)OC(=O)COc1cc(O)c2c(=O)cc(-c3ccccc3)oc2c1 | 0
32 | COc1ccc(C)cc1NC(=O)NCCC1=CCCCC1 | 0
33 | CCc1ccc(/C=c2\s/c(=C\C(=O)C(C)(C)C)[nH]c2=O)cc1 | 0
34 | O=C1NC(=S)SC1=C1CCCCCC1 | 1 (active)
35 | CCCCSc1nc(N)c(NC(=O)c2ccco2)c(=O)[nH]1 | 0
36 | O=C(CSCCO)Nc1ccccc1 | 0
37 | CCN(CC)c1ccc2c(c1)OC(N)=C(C#N)C2c1cccnc1 (configuration not stated) | 3
38 | COc1ccc(NC2=NC(=S)N(c3ccccc3C)C23CCCCC3)cc1 | 1 (active)
39 | CC1CCC(n2c(=S)[nH]c3ccccc3c2=O)CC1 (configuration not stated) | 1 (active)
40 | N#C/C(=C\c1ccc(N2CCOCC2)o1)c1nc2ccccc2[nH]1 | 3
41 | O=C(COc1ccccc1)NC(=S)Nc1ccc2c(c1)Cc1ccccc1-2 | 0
42 | O=C(NC(=S)Nc1ccc(N2CCCCC2)c(Cl)c1)c1cccs1 | 1 (active)
43 | O=C(NC(=S)N1CCCc2ccccc21)c1ccccc1 | 1 (active)
44 | CC(C)n1c(NCc2c[nH]c3ccccc23)nc2ccccc21 | 0
45 | CCOC(=O)c1ccccc1NC(=O)CSc1nnc(Cc2cccn2C)n1-c1ccc(C)cc1 | -1 (active)
46 | O=C(c1ccc2nccnc2c1)N1CCN(Cc2ccc3c(c2)OCO3)CC1 | 0

Row | Compound | manual score
47 | CCCN(CC1CC1)C(=S)Nc1ccc(Oc2ccccc2)cc1 | 0
48 | S=C(NN=C1C2CC3CC(C2)CC1C3)Nc1ccccc1 | 1 (active)
49 | N=c1c(C(=O)NCc2ccco2)cc2c(=O)n3ccccc3nc2n1CCc1ccccc1 | 0
50 | O=C1CN(C(=O)CSc2nc3cc(Cl)ccc3c(=O)n2Cc2ccccc2)c2ccccc2N1 | 1 (active)
51 | CCN(CC)CC(O)COc1ccccc1C(=O)CCc1ccccc1 (configuration not stated) | 0
52 | Cc1sccc1C1C(C#N)=C(N)SC(N)=C1C#N | -1 (active)
53 | COc1ccc(Cn2c(=S)[nH]c3ccsc3c2=O)cc1 | 1 (active)
54 | COc1cc(NC(=O)C(=O)NNC(=O)C2CCCCC2)c(OC)cc1Cl | 1 (active)
55 | CCCn1nnc(NC(=O)COc2ccc(C3CCCCC3)cc2)n1 | 0
56 | O=S(=O)(c1ccc(-c2nnc(SCc3nnc(-c4ccccc4)o3)o2)cc1)N1CCCC1 | 0
57 | O=C(Nc1nncs1)c1ccccc1NS(=O)(=O)c1cccs1 | 0
58 | CN(C)c1ccc(/C=N\NC(=S)SCN2C(=O)C3CCC(C)(C2=O)C3(C)C)cc1 (configuration not stated) | 0.5
59 | COc1ccc(N/C(C)=C2/C(=O)C(=O)N(CCO)C2c2ccc(Br)cc2)cc1 (configuration not stated) | 0
60 | Cc1cccc(OCC(=O)NC(=S)Nc2ccccc2N2CCOCC2)c1 | 0
61 | CN(CCNC(=O)c1cc2c(=O)n(C)c3ccccc3c2n1C)Cc1ccccc1 | 0
62 | O=C(Nc1ccccc1C(=O)O)c1ccc(NC(=O)c2ccc(Br)o2)cc1 | -1 (active)
63 | CC(C)(C)c1ccc(OCCON2C(=O)CCC2=O)c(Cl)c1 | 0
64 | CC(=O)c1cccc(NC(=S)NC(=O)c2cccc(Cl)c2)c1 | 1 (active)
65 | COc1cccc(OCCc2c(C)n[nH]c2C)c1 | 0
66 | COc1ccc(C(CCNCc2ccccc2F)c2ccc(F)cc2)cc1 (configuration not stated) | 0
67 | CCOC(=O)Cn1c(=N)n(CCOc2cccc(C)c2)c2ccccc21 | 0

From PubChem BioAssay AID623868 (Vanderbilt High Throughput Screening Facility, 2012)
